Assay outcomes deposited in PubChem BioAssay by ICCB-Longwood Screening Facility, Harvard Medical School.
Shown is part of a subset that was picked to be rich in hits.
VACV E9 pol inh – vaccinia E9 polymerase processive synthesis inhibition | in vitro processive DNA synthesis, absorbance read-out; active compounds read low | normalized absorbance, % (test concentration not listed) | 46,000 tested, 0.94% active | AID 493162; in the data active = normalized absorbance mostly below about 85%, no sharp cut-off; inactive = mostly above about 86%
* = called active by the depositor.

SMILES	VACV E9 pol inh
COc1ccccc1Oc1ncnc2sc(-c3ccccc3)cc12	101
Cc1ccc2oc(=O)cc(CN3CCOCC3)c2c1	99
CC(C)(C)C(=O)CSc1nnc(-c2ccncc2)o1	101
CCc1cccc2nc(SC(CC)C(=O)NN)n(-c3ccc(OC)cc3)c(=O)c12 (stereo unspecified)	101
O=c1ccn(C2OC(CO)C(O)C2O)c(=S)[nH]1 (stereo unspecified)	100
Nc1ccccc1-c1nc2cc3ccccc3cc2[nH]c1=O	96
COC(=O)C1=CN(C)C=C(C(=O)OC)C1c1ccc(C(C)C)cc1	103
O=C(Cc1ccsc1)OC(C(=O)c1ccccc1)c1ccccc1 (stereo unspecified)	101
Cc1ccc(S(=O)(=O)Nc2cc(C(=O)NC3CCCC(C)C3C)ccc2N2CCCCC2)cc1 (stereo unspecified)	92
NC(=O)c1cccc(C(N)=O)c1	99
CC(=O)OCC1=C(C(=O)O)N2C(=O)[C@@H](NC(=O)CCCC(N)C(=O)O)C2SC1 (stereo partly specified)	88
Cc1ccc(Cn2c(C(=O)O)c(CNC3CC3)c3ccccc32)cc1	94
COC(CNC(=O)c1cc(Sc2nnc(C)s2)nc2ccccc12)OC	93
CCCCN(C)C(=O)C1CCN(Cc2ccc(OCC)cc2)CC1	97
O=C(CSc1ncnc2ccccc12)NC(c1ccccc1)c1ccccc1	98
Cc1c2c(nc3c(C(=O)NC4CCCC(C)C4C)cnn13)CCCC2 (stereo unspecified)	97
O=C(/C=N/O)Nc1ccccc1C(=O)O	94
Cc1cc(C)nc(/N=C(/NC(=O)Nc2cccc(Cl)c2)Nc2ccccc2C)n1	100
CC1CCCN(CCCNC(=O)c2coc3nc4ccccc4nc23)C1 (stereo unspecified)	60*
CC(C)c1ccc2[nH]c3c(c2c1)CCC/C3=N\O	100
CCSC1=C(C#N)C(=O)NC(CO)S1 (stereo unspecified)	96
c1ccc(-c2cn3c(nc4ccccc43)s2)cc1	80*
CCOC(=O)c1ccc(N=C(N)SCc2ccc(Cl)cc2)cc1	65*
CCOC(=O)c1ccc(CN)cc1	98
Cc1cc(C)nc(SCc2nc3sccn3c2Br)n1	104
SMILES	VACV E9 pol inh
COc1ccc(C(=O)CNc2ccc(C#N)cc2)cc1	106
O=c1c2ccccc2nc(SCc2ccccc2F)n1CCc1ccccc1	100
NC(=O)c1ccccc1N=c1cc(-c2ccccc2)oc2ccc(Cl)cc12	100
NCCCc1nc2ccc(Cc3ccc4nc(CCCN)[nH]c4c3)cc2[nH]1	77
CNc1nc(OC)cc(OC)n1	96
COc1ccc(NC2c3ccccc3C(=O)N2c2ccc(Cl)cc2)cc1 (stereo unspecified)	103
O=C1c2cccc3cccc(c23)C(=O)N1c1ccc(O)cc1	96
CC1=NN(c2cccc(C(=O)O)c2)C(=O)/C1=C/c1ccc(-c2cccc(Cl)c2C)o1	51*
Cc1ccc(S(=O)(=O)NCC(O)Cn2c3ccccc3c3ccccc32)cc1 (stereo unspecified)	100
CN1C(=O)/C(=C/c2cn(CC(=O)N3CCOCC3)c3ccccc23)C(=O)NC1=S	100
CCCn1c(-c2ccccc2Cl)nc2ccccc21	94
CC(Nc1cc(C)ccn1)=C(C#N)C#N	63*
N/N=C1\CCCc2c1[nH]c1ccc(C(=O)NN)cc21	46*
Cc1c(C(=O)/C=C/N(C)C)nnn1-c1ccccc1	96
C=CCN=C1NN(c2ccc3c(c2)OCCO3)C(C(=O)Nc2ccccc2)=C(C)S1	100
CC(=O)OCc1cn2ccccc2n1	97
Clc1ccc2oc(-c3ccccc3)cc(=NCCCN3CCOCC3)c2c1	44*
Cc1ccc(-c2nc3c(cnn3-c3ccccc3)c(=O)n2-c2cccc(C)c2)cc1	100
CCN(CC)CCNc1ccc(CO)c2sc3ccccc3c(=O)c12	60*
COc1ccccc1C(=O)Nc1nn2c(-c3ccccc3C)nnc2s1	96
O=C(COc1ccccc1)Nc1nc2ccc(Cl)cc2s1	100
CN1C(=O)c2ccccc2Sc2ccc(C(=O)O)cc21	97
COc1ccc(N=c2cc(-c3ccc(OC)cc3)oc3ccc(O)cc23)cc1	63*
CCN1C=C/C(=C\c2cc[n+](CC)c3ccccc23)c2ccccc21	65*
CC1(C)CC(=O)C(C(=S)Nc2ccccc2)C(=O)C1	100
CCc1ccc(/C=C2/C(=O)N(C3CCCCC3)C(=S)N2C)cc1	99
O=C1CC(c2ccccc2)SC(c2ccccc2)C1 (stereo unspecified)	100
CCNC(=S)N(CCc1c(C)[nH]c2ccccc12)Cc1ccccn1	96
CC1NC(=O)C(C#N)=C(SCc2ccccc2)S1 (stereo unspecified)	63*
C/C(=C\c1ccccc1)c1ccc2c(c1)CCN2C	100
